CtBP-E1A inh: inhibitors of CtBP/E1A interaction. AlphaScreen GST-E1A/His-CtBP binding, 1536-well; active compounds read low. activity change, % (concentration not given with the values). 340,000 compounds, 0.49% hits; in the data active = activity change below about -65%; inconclusive = mostly about -30% to -63%; note: % is set by controls: 0 for no effect and ±100 for the full control effect
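Homogeneous bead-based format: GST-tagged E1A captured on glutathione donor beads, His-tagged CtBP on nickel acceptor beads; compounds precede bead addition by 2 h at 37 °C.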
Six1-Eya2 inh: blocks human Six1 binding to Eya2; activity change, % (no concentration beside the values); Q15475+O00167; 360,000 compounds, 0.56% hits; AlphaScreen GST-Six1/His-Eya2 binding, biochemical; active compounds read low; AID 651725; in the data active = activity change below about -65%; inconclusive = mostly about -30% to -63%; note: % is set by controls: 0 for no effect and ±100 for the full control effect
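Compounds are tested against tagged Six1 and Eya2 proteins bridged by glutathione donor and nickel acceptor beads; after a one-hour incubation at 37 °C without light, AlphaScreen emission is recorded.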
HP1b binding inh: HP1-beta chromodomain-methylated histone interaction inhibition | P83916 | AlphaScreen HP1-beta / biotin-H3K9me3 peptide binding | Potency, µM (doses to about 114 µM), inactives show at the highest dose activity change, negative = inhibition, actives largely listed as inhibitors | 390,000 compounds, 0.56% hits; note: potency is the fitted concentration of half-maximal effect; nearly all actives have a fitted effect of over 70% in size
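HP1-beta protein (50 nM final) preincubated 30 min at room temperature with biotinylated H3(1-18)K9me3 peptide (50 nM) in PBS pH 7.4, 0.01% Tween-20, then compound added for 30 min. AlphaScreen streptavidin donor/nickel chelate acceptor beads (10 ug/mL final), 30 min dark, luminescence read.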
JMJD2A Tudor: JMJD2A Tudor domain (human) inhibition. O75164. AlphaScreen JMJD2A-Tudor / H3K4me3 peptide binding. Potency, µM (titrated, usually from 114 µM), without a hit: top-dose activity change, negative = inhibition, usual class: inhibitors. 390,000 compounds, 4.4% hits; note: potency is the fitted concentration of half-maximal effect; % is set by controls: 0 for no effect and ±100 for the full control effect; nearly all actives have a fitted effect of over 50% in size
G9a block: G9a (human) methyltransferase inhibition; 350,000 compounds, 8.8% hits; Q96KQ7; Potency, µM (series often up to 102 µM), for inactives: at the top dose activity, negative = inhibition, actives largely listed as inhibitors; G9a H3K9 monomethylation, AlphaScreen, 2 h; AID 504332; note: potency is the fitted concentration of half-maximal effect; % is set by controls: 0 for no effect and ±100 for the full control effect; nearly all actives have a fitted effect of over 75% in size
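Step 1: enzyme (final 20 nM) with compound, 15 min RT. Step 2: substrate peptide 500 nM and SAM 20 uM, 2 h RT. Step 3: anti-H3K9me1 antibody and AlphaScreen beads, 10 min, then plate read.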
BAZ2B block: inhibitors of human BAZ2B bromodomain; Q9UIF8; AlphaScreen BAZ2B-H3K14Ac peptide displacement; Potency, µM (highest dose often 114 µM), inactives show at the top dose activity change, negative = inhibition, usual class: inhibitors; 360,000 compounds, 4.4% hits; note: potency is the fitted concentration of half-maximal effect; % is set by controls: 0 for no effect and ±100 for the full control effect; nearly all actives have a fitted effect of over 60% in size
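BAZ2B (50 nM) with biotin-H3(5-23)K14Ac peptide (50 nM) in PBS pH 7.4, 0.01% Tween-20, preformed 30 min, then compound 30 min at room temperature; top concentration 110uM. AlphaScreen streptavidin donor/nickel chelate acceptor beads (10 ug/mL final), 20 min dark, signal read.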
* hit, by the source's call; ? = inconclusive; . = not tested or not shown; [ ] = dose if it differs, or a comment. Compounds with a hit are over-represented: about 10% of the library has one in this group of screens. Unless noted, calls come from the whole dose curve; as a rule, active = well fitted inhibition curve with a large enough effect; inconclusive = small, poorly fitted or top-dose-only effect; inactive = no such curve, though single readings can be large or run the other way.

SMILES	CtBP-E1A inh	Six1-Eya2 inh	HP1b binding inh	JMJD2A Tudor	G9a block	BAZ2B block
O=C(Nc1ccc(Br)cc1F)c1cc2nc(-c3ccco3)cc(C(F)(F)Cl)n2n1	.	.	-2%	-15%	4%[59 µM]	-4%
COc1ccc(N=C2NC(=O)/C(=C\C=C\c3ccco3)S2)cc1	-13	-21	22µM*	20µM*	7.1µM*	28µM*
O=c1c2ccccc2[nH]c(=S)n1CCCN1CCN(c2ccccc2)CC1	0	3	-5%[57 µM]	-18%	-22%	-3%
C#CCOCCOCCOCCNc1nc(N2CCN(C(=O)[C@H](CCCN=C(N)N)n3cc(C(N)[C@@H](C)CC)nn3)CC2)nc(N2CCN(C(=O)[C@H](CCCCN)n3cc([C@@H](N)CC(N)=O)nn3)CC2)n1 (some centres undefined)	-2	-13	33%	89µM*	.	.
CCc1ccc(NC(=O)CSc2nnc(CC)c(CC)n2)cc1	18	13	48%	-5%	10%[59 µM]	2%
CCOC(=O)c1c[nH]c(=S)n1C	2	3	-15%	32µM*	22µM*	-22%
Cc1c(NC(=S)N/N=C/c2cc([N+](=O)[O-])ccc2O)c(=O)n(-c2ccccc2)n1C	.	-88*	26%	28µM*	56µM*	5.6µM*
CCN(CC(=O)Nc1c(F)cccc1F)C(=O)/C=C/c1ccc2ccccc2n1	-1	-26	-89%	3.5µM*	7.1µM*	8.9µM*
CCCCC(CC)C(=O)Nc1ccc(C)c(O)c1 (centres undefined)	-25	1	-13%	50µM*	.	-5%
COc1cc(C(=O)N/N=C/c2ccc3c(c2)c2ccccc2n3C)ccc1O	-20	?	10%	-14%	22%	-23%
COc1ccc2c(C)cc3n[nH]c(=S)n3c2c1	.	-16	?	0.71µM*	1µM*	?
CC(=O)c1ccc(-c2cccc(-c3nc4ccccn4c3NC3CCCCC3)c2)cc1	.	-22	-14%	?	-13%[2.33 µM]	40µM*
Cc1cc(C)nc(SCC(=O)Nc2ccc(S(=O)(=O)Nc3onc(C)c3C)cc2)n1	8	0	44%	-5%	-16%	5%
C=CCNc1oc(-c2cccc(F)c2)nc1C#N	.	.	?	45µM*	.	.
Cc1ccccc1C(=O)Nc1nnc(-c2ccco2)o1	17	-16	39%	50µM*	-13%[59 µM]	50µM*
COc1cc(-c2noc(C)c2C#CC2(O)CCCCC2)cc(OC)c1OC	1	-1	51%	-3%	.	1%
COc1cccc(/C=N/NC(=S)Nc2cccc(C(=O)O)c2)c1O	-91*	-92*	41%	16µM*	40µM*	.
Cc1[nH][nH]c(=O)c1C(c1c(C)[nH][nH]c1=O)c1cn(Cc2ccccc2Cl)c2ccccc12	-2	-13	?	?	14µM*	?
CN(C)c1ccc(/C=C/c2nc3ccccc3s2)cc1	?	?	40µM*	20µM*	19%[0.501 µM]	32µM*
CSC1=C(C#N)C(c2ccncc2)C(C(=O)Nc2ccccc2)=C(C)N1 (centres undefined)	9	-5	47%	0%	25µM*	-14%
CCCC(C(=O)NCc1ccco1)N(Cc1ccco1)C(=O)CNS(=O)(=O)c1ccccc1 (centres undefined)	-1	-6	9%	-20%	-6%	-3%
O=CNC(n1cnc2c(N3CCOCC3)ncnc21)C(Cl)(Cl)Cl (centres undefined)	.	1	34%	-16%	.	5%
N#C/C(=C\c1ccc(O)cc1)c1nc2ccccc2o1	-17	-28	-10%	-35%	?	-30%
Nc1nc(CN2CCN(C(=O)c3ccco3)CC2)nc(Nc2cccc(Cl)c2)n1	3	-17	24%	-36%	3%	?
Cc1ccc(C(=O)NCCC(C)C)cc1NC(=O)c1nsc2ccccc12	.	.	24%[57 µM]	-7%	7%[59 µM]	0%
O=C(Nc1ccccc1)Nc1ccc2nnsc2c1	5	-12	-19%	79µM*	37%	5%
CCC1CCCCN1C(=O)c1cc(COc2ccc(-n3cncn3)cc2)on1 (centres undefined)	4	2	19%	-9%	-6%	9%
COc1ccc(CSc2nnc3[nH]c(=O)cc(N)n23)cc1	.	-11	2%	-16%[11.4 µM]	35µM*	-22%
CCN(CC)C(=O)Cn1c(SCCOc2ccc(Cl)cc2)nc2ccccc21	.	.	9%	-29%	?	?
